From PubChem
Hits are enriched below; roughly 0.5% of the tested compounds scored in any of these assays.
phage Ecoli inh = E. coli growth loss with phage present; 360,000 tested, 0.26% active; inhibition, % at 11.9 µM; AID 651602; growth absorbance; in the data active means inhibition above about 11%
E coli growth-1 = reduces bacterial viability in AddAB counter-screen. E. coli V3065 growth, OD600 absorbance, 18 h. 330,000 tested, 0.27% active. inhibition, % at 11.9 µM;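 active means inhibition above the campaign's mean inhibition across all tested compounds plus 3 SD, cut at about 9.9% in these data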;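 further: uninfected addAB+ strain grown without phage in ampicillin broth; 0% = DMSO wells and 100% = ciprofloxacin 0.95 µg/ml wells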
E coli growth-2 = inhibitors of Escherichia coli growth | OD600, 23 h; hits give low values | OD600 absorbance (test concentration not listed) | 330,000 tested, 0.21% active | AID 1053175;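 active means OD600 absorbance below the run mean of sample wells minus 3.6 SD, in any replicate, cut at about 0.56 in these data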
AddAB inh = less growth of phage-infected E. coli with AddAB; 330,000 tested, 0.29% active; inhibition, % at 11.9 µM; E. coli expressing H. pylori AddAB, absorbance growth; AID 435030; in the data active means inhibition above about 12%;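 further: 0% = vehicle wells of infected cells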
Tat transport = E. coli Tat transport inhibition. E. coli MC4100 TorA-mCherry Tat export, fluorescence. 340,000 tested, 0.036% active. AID 488895. inhibition, % at 10 µM;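 active means mean replicate inhibition at least 50% and at least half of replicates individually reaching 50%; inconclusive means only one of the two criteria met; inactive means neither criterion met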;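 further: exported cargo escapes ClpAP degradation while cytoplasmic cargo is degraded and loses fluorescence; 0% = median of neutral control wells and 100% = median of NaSCN control wells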
AddAB conf = growth loss of T4-infected E. coli expressing H. pylori AddAB, confirmed | shares compounds with AddAB inh | 880 tested, 64% active | inhibition, % at 11.9 µM | AID 488942 | E. coli V3065 expressing H. pylori AddAB, T4 phage, OD; T4 phage with gene 2 nonsense mutations;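 active means mean inhibition above a set limit taken from the earlier primary screen, cut at about 13% in these data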;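 further: higher means less bacterial growth since AddAB block lets phage replicate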
RecBCD counter = counter-screen: growth loss of RecBCD+ E. coli with mutant T4 phage | inhibition, % at 11.9 µM | shares compounds with AddAB inh | 880 tested, 73% active | E. coli V66 + mutant T4 phage, OD growth;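 active means mean inhibition above the mean of solvent-only control wells plus 3 SD, cut at about 4% in these data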;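 further: optical density read after an 18 h incubation at 37 °C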
Bact viability = counter-screen: bacterial growth inhibition | AID 488956 | bacterial viability, absorbance (AddAB counterscreen) | 880 tested, 35% active | inhibition, % at 11.9 µM | shares compounds with AddAB inh; in the data active means inhibition above about 25%
RecBCD conf = growth loss of phage-infected V66 E. coli, RecBCD confirmation screen | AID 651982 | shares compounds with phage Ecoli inh | E. coli V66 + T4 2- phage, growth OD | 890 tested, 45% active | inhibition, % at 11.9 µM;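 active means mean inhibition over triplicates exceeding the hit threshold derived in the original primary screen, cut at about 11% in these data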
Ecoli viability = inhibits E. coli viability, flagging RecBCD hits as nonselective. 890 tested, 29% active. inhibition, % at 11.9 µM. AID 651983. absorbance (OD) growth. shares compounds with phage Ecoli inh; in the data active means inhibition above about 20%;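 further: E. coli strain V66 grown with compound alone and no phage infection; 0% = bacteria with DMSO vehicle only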
AddAB counter = growth loss of phage-infected AddAB E. coli, RecBCD counter-screen; AID 651984; 890 tested, 45% active; shares compounds with phage Ecoli inh; E. coli expressing H. pylori AddAB + T4 phage, OD growth; gene 2 mutant T4, recBCD-deleted host; inhibition, % at 11.9 µM;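 active means mean inhibition above the solvent-only control wells' mean plus 3 SD, cut at about 22% in these data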;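 further: higher means less bacterial growth from phage killing when AddAB is blocked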
The depositor's hits bear a star; ? = inconclusive; . = not tested or not shown.

SMILES	phage Ecoli inh	E coli growth-1	E coli growth-2	AddAB inh	Tat transport	AddAB conf	RecBCD counter	Bact viability	RecBCD conf	Ecoli viability	AddAB counter
C(=Nc1nccs1)Nc1nccs1	.	.	0.73	.	.	.	.	.	.	.	.
Nc1nc(=S)c2ncn(C3CCCCC3)c2[nH]1	2	.	0.68	.	-8	.	.	.	.	.	.
O=C(N/N=C/c1ccc(O)c(O)c1O)/C(=C/c1ccc([N+](=O)[O-])cc1)NC(=O)c1ccccc1	15*	20*	.	16*	7	6	9.5*	2	0	3	2
NC(=S)NN=Cc1ccccc1OCc1ccccc1	.	.	0.69	.	.	.	.	.	.	.	.
COc1ccc(Nc2nnc(SCc3cn4c(C)cccc4n3)s2)cc1	14*	16*	0.6	16*	-31	16*	12*	13	13*	18	19
Cc1ccc(-c2nc(CS(=O)CC(=O)NCc3ccccc3)c(C)o2)cc1 (stereo unspecified)	29*	1	0.81	-1	-13	.	.	.	-1	-2	1
O=C(NN=Cc1ccc(C(F)(F)F)cc1)c1ccc(O)cc1	.	.	0.64	.	.	.	.	.	.	.	.
O=[N+]([O-])c1ccc(-c2ccn[nH]2)o1	98*	100*	0.062*	100*	?	102*	100*	101*	105*	106*	106*
O=C(NN=CC1CC2CCC1C2)c1ccc2c(c1)OCO2 (stereo unspecified)	.	.	0.7	.	.	.	.	.	.	.	.
Cc1cccc(NC(=O)c2ccc([N+](=O)[O-])o2)n1	16*	38*	0.53*	30*	-24	100*	13*	40*	7	10	61*
CCn1c(=O)c(C(=O)NCCc2ccc(OC)c(OC)c2)c(O)c2ccccc21	11*	9.9*	0.66	4	3	.	.	.	5	6	11
CCN(CC)c1ccc(/C=N/Nc2nc3ccccc3[nH]2)c(O)c1	15*	2	.	-1	-7	.	.	.	8	13	16
CCC(=O)NC(c1ccc(C)cc1)c1ccc2cccnc2c1O (stereo unspecified)	24*	29*	.	24*	-3	22*	24*	17	15*	21*	29*
CC(=NNc1ccc(C(=O)O)cc1)c1ccc2c(c1)Nc1ccccc1S2	.	.	0.69	.	.	.	.	.	.	.	.
CCCCC(=O)NC(c1cccs1)c1cc(Cl)c2cccnc2c1O (stereo unspecified)	17*	18*	0.66	16*	-5	21*	17*	16	11	11	19
CCC(CC)C1C(C#N)=C(N)Oc2cc(C)oc(=O)c21 (stereo unspecified)	0	3	0.66	4	-2	.	.	.	.	.	.
NC(=NOC(=O)c1ccccc1Cl)c1ncc([N+](=O)[O-])s1	.	.	0.6	.	.	.	.	.	.	.	.
Cc1ccc(C(=O)Oc2ccc(Cl)c3cccnc23)cc1[N+](=O)[O-]	0	2	0.63	4	-3	.	.	.	.	.	.
O=C(O)CN=C1CC(c2ccccc2)CC(=O)/C1=C(\O)CCCN1C(=O)c2ccccc2C1=O (stereo unspecified)	.	.	0.64	.	.	.	.	.	.	.	.
O=c1[nH]c(=O)n(C2OC(CO)C(O)C2O)cc1F (stereo unspecified)	.	.	.	.	41	.	.	.	.	.	.
Nc1nonc1-n1nnc(C(=O)NN=Cc2c(Cl)cccc2Cl)c1CSC1=NCCS1	.	.	0.73	.	.	.	.	.	.	.	.
Cc1ccc(NN=Cc2c(O)cc(C)oc2=O)cc1	.	.	0.78	.	.	.	.	.	.	.	.
CCC(C)NC(=O)c1c(N)n(N=Cc2cccnc2)c2nc3ccccc3nc12 (stereo unspecified)	.	.	0.71	.	.	.	.	.	.	.	.
CCOc1ccc(NC(=S)NCc2nc3ccccc3[nH]2)cc1	20*	16*	0.56	20*	-35	32*	19*	24	17*	16	29*
O=C(CSc1ccc(-c2ccccn2)nn1)c1ccc([N+](=O)[O-])cc1	12*	5	0.66	7	-4	.	.	.	-1	0	5
SMILES	phage Ecoli inh	E coli growth-1	E coli growth-2	AddAB inh	Tat transport	AddAB conf	RecBCD counter	Bact viability	RecBCD conf	Ecoli viability	AddAB counter
Cc1ccsc1C=Nn1c(-c2ccco2)n[nH]c1=S	.	.	0.75	.	.	.	.	.	.	.	.
COc1ccccc1NC(=O)NNC(=O)c1ccc2ccccc2c1O	11*	.	0.68	.	0	.	.	.	9	10	8
COc1ccc(C(=O)Oc2cccc(C=NNC(N)=S)c2)cc1	.	.	0.7	.	.	.	.	.	.	.	.
CC(=O)NN1C(=O)c2ccccc2NC1c1ccc([N+](=O)[O-])o1 (stereo unspecified)	4	15*	0.6	18*	-10	79*	5.9*	30*	.	.	.
Nc1nc(=O)n(C2CCC(CO)O2)cc1F (stereo unspecified)	11*	.	.	.	.	.	.	.	10	5	31*
CCCC(=O)NC(c1ccco1)c1cc([N+](=O)[O-])c2cccnc2c1O (stereo unspecified)	4	-3	0.62	3	-11	.	.	.	.	.	.
COc1ccc(C)cc1N=Nc1ccc(O)c2ncccc12	18*	.	0.73	.	-7	.	.	.	6	8	19
Cn1c(-c2ccc3c(c2)OCO3)cnc1NCc1ccccc1	1	1	0.72	0	4	.	.	.	.	.	.
O=c1cc(-c2ccccc2)cc(-c2ccccc2)n1O	19*	21*	0.43*	17*	9	11	15*	14	10	14	10
CC(=O)SC1CC(=O)N(c2c(C)cccc2C)C1=O (stereo unspecified)	12*	-2	0.67	-1	-4	.	.	.	-1	-1	2
